From PubChem
Only some compounds are listed: those with a hit (about 10% of all), similar ones and a draw of the others.
KB-V1 MDR tox: kills drug-selected multidrug resistant KB-V1 cells; AID 1347076; KB-V1 MDR cells viability, CellTiter-Glo, 72 h; Potency, µM (highest dose often 46.1 µM), most hits filed as cytotoxic; 400,000 compounds, 3.4% hits; note: nearly all actives have a fitted effect of over 60% in size
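Compound-treated KB-V1 multidrug-resistant cells, 72 h, 37 degrees C; viability by CellTiter-Glo. Fitted qHTS curves give the values.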
RORgamma inh: inhibitors of mouse ROR gamma transcriptional activity; Drosophila S2 Gal4-RORgamma UAS-luciferase reporter, 20 h; Potency, µM (series often up to 53.6 µM), actives largely listed as inhibitors; 310,000 compounds, 5.4% hits; AID 2551; note: nearly all actives have a fitted effect of over 60% in size
Target sequence (P51450 whole entry, looked up, the tested form may be a part): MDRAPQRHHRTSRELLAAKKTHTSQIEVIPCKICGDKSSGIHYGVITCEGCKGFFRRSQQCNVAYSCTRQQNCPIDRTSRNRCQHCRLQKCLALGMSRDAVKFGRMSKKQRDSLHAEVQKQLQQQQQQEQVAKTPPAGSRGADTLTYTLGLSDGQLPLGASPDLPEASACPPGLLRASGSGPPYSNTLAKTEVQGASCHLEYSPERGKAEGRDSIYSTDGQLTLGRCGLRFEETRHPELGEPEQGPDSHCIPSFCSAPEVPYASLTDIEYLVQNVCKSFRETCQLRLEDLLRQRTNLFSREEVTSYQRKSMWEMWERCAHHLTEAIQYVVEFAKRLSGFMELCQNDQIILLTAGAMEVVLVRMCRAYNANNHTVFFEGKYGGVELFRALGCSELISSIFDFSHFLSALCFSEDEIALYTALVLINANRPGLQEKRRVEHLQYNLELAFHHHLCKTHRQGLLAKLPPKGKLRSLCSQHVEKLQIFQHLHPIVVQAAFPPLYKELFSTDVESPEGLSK
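ROR gamma transcriptional activity was tracked as Gal4-UAS luciferase output in stably transfected Drosophila Schneider cells, with compound added 1 hr before 700 uM copper sulfate induction and a 20 hr ambient-temperature incubation.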
Gal4-VP16 FLuc: counter-screen for ROR gamma inhibitors: Gal4-VP16 reporter. Drosophila S2 Gal4-VP16 UAS-luciferase, luminescence, 20 h. Potency, µM (highest dose often 53.6 µM), hits mostly inhibitors. 310,000 compounds, 3.5% hits;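 note: Gal4-VP16 expression switched on by copper sulfate through the metallothionein promoter; nearly all actives have a fitted effect of over 50% in size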
SW480 rerep: DNA re-replication induction in SW480 cells | Potency, µM (series often up to 46.1 µM), usual class: activators | 340,000 compounds, 1.8% hits | SW480 DNA re-replication, Hoechst DNA content imaging, 48 h; note: nearly all actives have a fitted effect of over 55% in size
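Compounds, transferred as 23 nL by pin tool, were incubated with cells for 48 hr; DNA content per nucleus was then quantified by Hoechst staining and fluorescence plate imaging.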
MCF10A rereplic: induces DNA re-replication in MCF 10a normal breast cells. MCF 10A DNA re-replication, Hoechst nuclear intensity, 48 h. 350,000 compounds, 2.9% hits. Potency, µM (titrated, usually from 46.1 µM), hits mostly activators; note: nearly all actives have a fitted effect of over 50% in size
KB-3-1 cytotox: kills parental KB-3-1 adenocarcinoma cells; Potency, µM (titrated, usually from 46.1 µM), usual class: cytotoxic; KB-3-1 viability, CellTiter-Glo ATP luminescence, 72 h; 400,000 compounds, 1.4% hits; note: nearly all actives have a fitted effect of over 60% in size
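Parental KB-3-1 viability, qHTS format: 72 h compound exposure, 37 °C; CellTiter-Glo; media-only wells and DMSO plates as controls; concentration-effect fits on corrected data.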
Numbers stand for hits; . = inactive; ? = inconclusive; / = not tested or not shown; [ ] = remark or other dose. Calls come from the whole dose curve; as a rule, active = well fitted curve in the direction sought with a large enough effect; inconclusive = small, poorly fitted or top-dose-only effect, or another doubt; inactive = no such curve, though single readings can be large; an effect the other way counts as inactive or inconclusive.

SMILES | KB-V1 MDR tox | RORgamma inh | Gal4-VP16 FLuc | SW480 rerep | MCF10A rereplic | KB-3-1 cytotox
O=C(Nc1ccc(F)c(Cl)c1)C1Cc2c(-c3ccccc3Oc3ccccc3)ccnc2O1 (stereo not given) | . | / | / | / | / | .
CN(c1ccc(C(=O)N2CCOCC2)cc1[N+](=O)[O-])C1CCCCC1 | 23.1µM | ? | . | . | . | .
ON/C=N/C(=S)Nc1ncc(C(F)(F)F)cc1Cl | ? | 1.6µM | ? | . | . | .
CN(C)c1ccc(/C=C/c2ccc3c4ccccc4ccc3[n+]2-c2ccccc2)cc1 | 9.2µM | 1.41µM | ? | . | ? | 0.291µM
CCOc1ccc(N2CC(O)=C(c3nc4ccccc4c(=O)[nH]3)C2=N)cc1 | . | . | . | . | . | .
CC(C)(C)c1ccc(C(=O)N2CCC(=O)N(C(COCc3ccccc3)Cc3ccccc3)CC2)cc1 (stereo not given) | ? | . | 14µM | ? | 21µM | ?
O=C(O)c1cccc(N/N=C/c2sc(N3CCOCC3)nc2-c2ccccc2)c1 | . | . | . | ? | ? | .
O=C1CCCC2=C1C1(CCCC1)N=C(Nc1nc3cc4ccccc4cc3o1)N2 | . | / | / | / | / | .
FC(F)Oc1ccccc1/C=N/Nc1nc2ccccc2o1 | . | ? | ? | . | . | .
Cc1ccc(-n2nnnc2-c2cnc(-c3cccnc3)nc2C(F)(F)F)cc1 | 21µM | ? | ? | . | . | ?
O=C(Nc1ccccc1F)C(=Cc1sc(N2CCOCC2)nc1-c1ccccc1)C(=O)Nc1ccccc1F | . | . | . | ? | 3.3µM | .
Cn1c(/C=C/c2ccc([N+](=O)[O-])o2)nc2ccccc2c1=O | ? | 6.31µM | 6.31µM | 1.84µM | 5.17µM | 1.84µM
Cc1c(Cc2ccccc2)c(NCCN(C)C)n2c(nc3ccccc32)c1C#N | ? | . | . | 29µM | 23µM | .
Oc1cccc(Nc2nc(N3CCOCC3)nc(N3CCOCC3)n2)c1 | . | ? | . | ? | 23.1µM | ?
COc1ccc(N2CCN(S(=O)(=O)c3csc(C(N)=O)c3)CC2)cc1 | . | / | / | / | / | .
CCOC(=O)c1cccc(NC(=O)c2ccc3c(Cl)c4c(nc3c2)CCC4)c1 | . | / | / | / | / | .
CC(=O)C1(C)CC2=C(CCCC2(C)C)CC1C (stereo not given) | / | . | . | / | / | /
Cc1cccn2c(Nc3ccccc3)c(-c3ccccn3)nc12 | ? | 3.16µM | 5.01µM | . | . | ?
COc1ccc(OC)c(CCNC(=O)Cn2sc3nc(C)cc(C)c3c2=O)c1 | / | . | . | / | / | /
COc1ccc(C(=O)/C=C/c2ccc(O)cc2)c(O)c1CC=C(C)C | . | 4µM | 7.9µM | . | 23µM | .
O=C(O)CC(NS(=O)(=O)c1ccc(Cl)s1)c1ccccc1 (stereo not given) | . | / | / | / | / | .
CC(C)(C)OC(=O)NCCCCCNC(=O)c1[nH]cnc1C(=O)Nc1ccc(Cl)cc1 | . | / | / | . | . | ?
CCCCC1=CC2=C(OC(C)=O)C(=O)C(C)(OC(=O)CCC(=O)OC)C(=O)C2=CO1 (stereo not given) | / | . | . | / | / | /
CO/N=C/c1ccc(N2CCN(C(=O)c3ccc(Cl)cc3Cl)CC2)c([N+](=O)[O-])c1 | 2.6µM | ? | ? | . | . | 13µM
CCOC(=O)c1c(CN2CCOCC2)n(-c2ccccc2)c2cc(Br)c(O)cc12 | . | ? | . | . | . | .
SMILES | KB-V1 MDR tox | RORgamma inh | Gal4-VP16 FLuc | SW480 rerep | MCF10A rereplic | KB-3-1 cytotox
CC(C)(C)OC(=O)N1O[C@H]2CC1[C@@H]1[C@@H]2N=NN1CCc1ccncc1 | . | / | / | ? | . | .
O=C(O)C1CC=CCC1C(=O)N1CCN(c2nc(-c3ccccc3)c3ccccc3n2)CC1 (stereo not given) | . | . | . | ? | 9.2µM | .
Cc1ccc(-c2cc(C(=O)N/N=C/c3ccc([N+](=O)[O-])o3)c3ccccc3n2)o1 | ? | 12.6µM | ? | ? | ? | .
COc1cccc(/C=C2/SC(=S)N(CC(=O)Nc3nccs3)C2=O)c1 | ? | / | / | / | / | .
CN(C)CCNC(=O)c1ccc2nc(Cc3ccccc3)oc2c1 | . | / | / | / | / | .
O=C(Nc1ccc(OCc2ccccc2)cc1)c1cccs1 | . | ? | . | . | . | .
Cc1cccc(-n2c(SCC(=O)Nc3ccc4c(c3)OCO4)nnc2-c2ccoc2C)c1 | . | 2µM | ? | . | ? | .
CC(C)NC(=O)C1(C#N)C=C1c1ccccc1 (stereo not given) | ? | / | / | / | / | 8.2µM
CCOc1ccc(-c2cn[nH]c2N)cc1 | . | . | . | ? | 18.4µM | .
CSC1=NSC2=NC(=O)/C(=C\c3coc4ccccc4c3=O)C(=N)N12 | . | . | . | . | ? | ?
COc1cccc(C(=O)C2CN(c3ccccc3)CC2c2ccc(Cl)cc2)c1 (stereo not given) | 16µM | . | . | ? | . | .
COc1ccc(/C=N\NC(=O)C2CCCC2)cc1Br | . | . | . | . | . | .
O=C(Nc1ccccc1N1CCCC1)c1cccc(F)c1 | . | / | / | . | . | .
Cc1nn(Cc2ccc(Cl)cc2Cl)c(C)c1NC(=O)c1sc2ccccc2c1Cl | . | . | . | . | . | .
COc1cccc(-c2nn(-c3ccc(C)cc3)cc2C(=O)N2CCc3cc(OC)c(OC)cc3C2)c1 | 23.1µM | / | / | ? | ? | 18.4µM
CCN(CC)CCCNC(=O)Cn1nc(C)n2c(cc3sccc32)c1=O | . | / | / | / | / | .
COCCOC(=O)C1=C(C)N(c2ccccc2)C(=S)NC1c1ccccc1C(F)(F)F (stereo not given) | . | 18µM | ? | . | . | .
Cc1cc(=O)n(C)c(=O)n1CCCCCCOc1cccc([N+](=O)[O-])c1 | 7.31µM | . | ? | . | . | ?
Cc1ccc(-c2nn(-c3ccccc3)cc2CC(=S)N2CCOCC2)cc1 | . | 18µM | ? | . | . | .
COc1ccc(-c2nnc(NC(=O)C3CC3)o2)cc1 | . | 5µM | 10µM | . | . | .
CCOC(=O)N1CCN(C(=O)c2ccc(NS(=O)(=O)c3ccc(C)cc3)cc2)CC1 | . | ? | ? | . | . | .
O=C(OCCOc1ccccc1)c1cccc(S(=O)(=O)N2CCOCC2)c1 | 18µM | / | / | . | . | .
CN(C)c1ccc(CC2CCc3ccccc32)cc1 (stereo not given) | . | / | / | / | / | .
CCc1ccc2occ(CC(=O)Nc3ccccc3C(F)(F)F)c2c1 | . | / | / | / | / | .
CCOC(=O)N1CCC(NC(=O)C2CCC(Cn3c(=O)[nH]c4ccccc4c3=O)CC2)CC1 (stereo not given) | . | / | / | . | . | .
O=C(CSc1nnc(SCc2ccccc2)s1)N/N=C/c1c[nH]c2ccccc12 | . | 8.91µM | ? | . | ? | .
